{"source": "PubChem BioAssay (NCI)", "note": "This is part of a sample that, as a whole, favours compounds with a hit. Of some 83,000 tested, about 20% had one in any assay.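 Values shown are percent growth following 48 h exposure of cells in 96-well plates to a single concentration of compound; below 10 was considered active.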 The source made the active and inactive calls."}
{"test_system": "SW-620 colon", "assay": "NCI-60 one-dose screen, 48 h (100 = growth as untreated, 0 = no growth, -100 = all killed)", "settings": "10 µM unless noted"}
{"smiles": "C=C(C)[C@@H]1CC[C@]2(C(=O)NS(=O)(=O)c3ccccc3)CC[C@]3(C)[C@H](CC[C@@H]4[C@@]5(C)CC[C@H](OC(=O)NS(=O)(=O)c6ccccc6)C(C)(C)[C@@H]5CC[C@]43C)[C@@H]12", "growth": "16.6% (inactive)"}
{"smiles": "O=[N+]([O-])c1ccc(N/N=C/c2ccccc2O)nc1", "growth": "52.6% (inactive)"}
{"smiles": "CN1C(=O)N(C)C2C1NN=c1s/c(=C\\c3ccc(C(F)(F)F)cc3)c(=O)n12", "note": "(centres undefined)", "growth": "19.1% (inactive)"}
{"smiles": "CC(C)c1ccc(-c2cnc3nonc3n2)cc1", "growth": "29.8% (inactive)"}
{"smiles": "COc1ccc(N=C2CSc3nnc(-c4cc(F)c(Cl)cc4Cl)n3N2)cc1", "growth": "-47.1% (active)"}
{"smiles": "O=C1C=CN2C(=O)CC=CC2[C@@H]1O", "note": "(some centres undefined)", "growth": "111% (inactive)"}
{"smiles": "CCCNCCC(C)=O", "growth": "97.6% (inactive)"}
{"smiles": "O=C(Cc1ccc([N+](=O)[O-])cc1)Oc1ccccc1", "growth": "114% (inactive)"}
{"smiles": "CN(C)c1ccc(/C=C\\c2cccc[n+]2C)cc1", "growth": "22.4% (inactive)"}
{"smiles": "COc1cccc(NC(=O)OC(C)C)c1", "growth": "96.6% (inactive)"}
{"smiles": "COC(=O)c1ccc2c(c1)nc(-c1ccc(Cl)cc1)n2-c1cc(C(C)(C)C)[nH]n1", "growth": "49.1% (inactive)"}
{"smiles": "Cc1ccc(Nc2cc(Cl)c([N+](=O)[O-])cc2[N+](=O)[O-])cc1", "growth": "9.72% (active)"}
{"smiles": "CCOC(=O)c1cc(C(=O)OCC)c(C)nc1C", "growth": "110% (inactive)"}
{"smiles": "O=C(Nc1cccc(C2=NCCN2)c1)c1ccc(N=Nc2ccc(C(=O)Nc3cccc(C4=NCCN4)c3)cc2)cc1", "growth": "70.7% (inactive)"}
{"smiles": "Cc1c(C(=O)CCl)c(=O)n(-c2ccccc2)n1C", "growth": "36.6% (inactive)"}
{"smiles": "O=C1/C=C/[C@@H](O)[C@@H]2C[C@@H](O)C[C@H]2/C=C/CCC[C@H]([C@@H](O)CO)O1", "growth": "104% (inactive)"}
{"smiles": "CC(=O)N1N=C(C2C(=O)N(C)C(=O)N(C)C2=O)CC1c1ccccc1C(=O)O", "note": "(centres undefined)", "growth": "107% (inactive)"}
{"smiles": "Cn1c(=O)c2c(nc(N/N=C/c3ccccc3Cl)n2C)n(C)c1=O", "growth": "108% (inactive)"}
{"smiles": "O=C1Nc2ccc(Cl)cc2/C1=C\\c1c(-c2ccc(F)cc2)nc2ccccn12", "growth": "8.89% (active)"}
{"smiles": "O=C(O/C(=C/c1ccccc1)C(F)(F)F)c1ccccc1", "growth": "113% (inactive)"}
{"smiles": "COC(=O)c1ccc2c(c1)nc(-c1cc3ccccc3[nH]c1=O)n2-c1cc(C(C)(C)C)[nH]n1", "growth": "61.8% (inactive)"}
{"smiles": "O=c1c2cc(Br)cc(Br)c2nc(-c2ccc(Cl)cc2)n1/N=C/c1cccc(F)c1", "growth": "74.7% (inactive)"}
{"smiles": "CCOC(=O)Nc1ccc2nc(N3CCCCCC3)sc2c1", "growth": "24.5% (inactive)"}
{"smiles": "COC(=O)CSc1ccc(Cl)cc1", "growth": "106% (inactive)"}
{"smiles": "COc1ccc(C(=O)N2N=C(c3ccc(F)cc3)CC2c2cn(-c3ccccc3)nc2-c2ccccc2)cc1", "note": "(centres undefined)", "growth": "47.3% (inactive)"}
{"smiles": "N=c1nc(N2CCCCC2)cc(N)n1O", "growth": "109% (inactive)"}
{"smiles": "COc1ccc(C2NC(=O)c3cc4c(cc3N2)OCO4)cc1", "note": "(centres undefined)", "growth": "24.1% (inactive)"}
{"smiles": "O=C1OCC2=C1C(c1ccccc1)c1cc3c(cc1N2CCO)OCO3", "note": "(centres undefined)", "growth": "23.6% (inactive)"}
{"smiles": "COc1ccc(/C=C/c2nc(NCCCN(C)C)c3ccccc3n2)cc1", "growth": "4.57% (active)"}
{"smiles": "c1ccc(CCn2cccc2)nc1", "growth": "117% (inactive)"}
{"smiles": "Nc1cc(C(=O)O)cc(C(=O)O)c1", "growth": "110% (inactive)"}
{"smiles": "COc1ccc(CC2c3cc(OC)c(OC)cc3CC[N+]2(C)CCC(=O)OCCCCCOC(=O)CC[N+]2(C)CCc3cc(OC)c(OC)cc3C2Cc2ccc(OC)c(OC)c2)cc1OC", "note": "(centres undefined)", "growth": "100% (inactive)"}
{"smiles": "C=CCN(CC#N)CC=C", "growth": "107% (inactive)"}
{"smiles": "O=C1Nc2ccccc2/C1=C\\c1nc(C2CCN(S(=O)(=O)c3ccc(F)cc3)CC2)n2ccccc12", "growth": "82.8% (inactive)"}
{"smiles": "COc1ccc(Nc2nc(N)nc3c(=O)[nH]ccc23)cc1", "growth": "99.5% (inactive)"}
{"test_system": "MCF7 breast", "assay": "NCI-60 one-dose screen, 48 h (100 = growth as untreated, 0 = no growth, -100 = all killed)", "settings": "10 µM unless noted"}
{"smiles": "N/N=C(\\C(=N\\N)c1ccccc1)c1ccccc1", "growth": "90% (inactive)"}
{"smiles": "C=C(C)[C@@H]1CC[C@]2(C(=O)NS(=O)(=O)c3ccccc3)CC[C@]3(C)[C@H](CC[C@@H]4[C@@]5(C)CC[C@H](OC(=O)NS(=O)(=O)c6ccccc6)C(C)(C)[C@@H]5CC[C@]43C)[C@@H]12", "growth": "2.66% (active)"}
{"smiles": "O=[N+]([O-])c1ccc(N/N=C/c2ccccc2O)nc1", "growth": "16.8% (inactive)"}
{"smiles": "CC(C)c1ccc(-c2cnc3nonc3n2)cc1", "growth": "11.5% (inactive)"}
{"smiles": "COc1ccc(N=C2CSc3nnc(-c4cc(F)c(Cl)cc4Cl)n3N2)cc1", "growth": "-34.3% (active)"}
{"smiles": "CCCNCCC(C)=O", "growth": "106% (inactive)"}
{"smiles": "CN(C)c1ccc(/C=C\\c2cccc[n+]2C)cc1", "growth": "39.3% (inactive)"}
{"smiles": "COc1cccc(NC(=O)OC(C)C)c1", "growth": "102% (inactive)"}
{"smiles": "COC(=O)c1ccc2c(c1)nc(-c1ccc(Cl)cc1)n2-c1cc(C(C)(C)C)[nH]n1", "growth": "25.1% (inactive)"}
{"smiles": "Cc1ccc(Nc2cc(Cl)c([N+](=O)[O-])cc2[N+](=O)[O-])cc1", "growth": "25.9% (inactive)"}
{"smiles": "CCOC(=O)c1cc(C(=O)OCC)c(C)nc1C", "growth": "90.9% (inactive)"}
{"smiles": "O=C(Nc1cccc(C2=NCCN2)c1)c1ccc(N=Nc2ccc(C(=O)Nc3cccc(C4=NCCN4)c3)cc2)cc1", "growth": "62.4% (inactive)"}
{"smiles": "Cc1c(C(=O)CCl)c(=O)n(-c2ccccc2)n1C", "growth": "38.2% (inactive)"}
{"smiles": "O=C1/C=C/[C@@H](O)[C@@H]2C[C@@H](O)C[C@H]2/C=C/CCC[C@H]([C@@H](O)CO)O1", "growth": "45.1% (inactive)"}
{"smiles": "Cn1c(=O)c2c(nc(N/N=C/c3ccccc3Cl)n2C)n(C)c1=O", "growth": "96.2% (inactive)"}
{"smiles": "O=C1Nc2ccc(Cl)cc2/C1=C\\c1c(-c2ccc(F)cc2)nc2ccccn12", "growth": "-9.38% (active)"}
{"smiles": "O=C(O/C(=C/c1ccccc1)C(F)(F)F)c1ccccc1", "growth": "102% (inactive)"}
{"smiles": "COC(=O)c1ccc2c(c1)nc(-c1cc3ccccc3[nH]c1=O)n2-c1cc(C(C)(C)C)[nH]n1", "growth": "58.1% (inactive)"}
{"smiles": "O=c1c2cc(Br)cc(Br)c2nc(-c2ccc(Cl)cc2)n1/N=C/c1cccc(F)c1", "growth": "52.5% (inactive)"}
{"smiles": "CCOC(=O)Nc1ccc2nc(N3CCCCCC3)sc2c1", "growth": "19.5% (inactive)"}
{"smiles": "COC(=O)CSc1ccc(Cl)cc1", "growth": "97.2% (inactive)"}
{"smiles": "COc1ccc(C(=O)N2N=C(c3ccc(F)cc3)CC2c2cn(-c3ccccc3)nc2-c2ccccc2)cc1", "note": "(centres undefined)", "growth": "33.7% (inactive)"}
{"smiles": "N=c1nc(N2CCCCC2)cc(N)n1O", "growth": "84.2% (inactive)"}
{"smiles": "COc1ccc(C2NC(=O)c3cc4c(cc3N2)OCO4)cc1", "note": "(centres undefined)", "growth": "18.2% (inactive)"}
{"smiles": "O=C1OCC2=C1C(c1ccccc1)c1cc3c(cc1N2CCO)OCO3", "note": "(centres undefined)", "growth": "-11.1% (active)"}
{"smiles": "COc1ccc(/C=C/c2nc(NCCCN(C)C)c3ccccc3n2)cc1", "growth": "-67% (active)"}
{"smiles": "c1ccc(CCn2cccc2)nc1", "growth": "101% (inactive)"}
{"smiles": "Nc1cc(C(=O)O)cc(C(=O)O)c1", "growth": "99.8% (inactive)"}
{"smiles": "Fc1ccc(-c2nc(-c3ccc(-c4nc5ccc(F)cc5[nH]4)cc3)no2)cc1", "growth": "52.5% (inactive)"}
{"smiles": "N=C(N)c1ccc(NCCNc2ccc(C(=N)N)cc2)cc1", "growth": "101% (inactive)"}
{"smiles": "COc1ccc(CC2c3cc(OC)c(OC)cc3CC[N+]2(C)CCC(=O)OCCCCCOC(=O)CC[N+]2(C)CCc3cc(OC)c(OC)cc3C2Cc2ccc(OC)c(OC)c2)cc1OC", "note": "(centres undefined)", "growth": "85.2% (inactive)"}
{"smiles": "C=CCN(CC#N)CC=C", "growth": "95% (inactive)"}
{"smiles": "O=C1Nc2ccccc2/C1=C\\c1nc(C2CCN(S(=O)(=O)c3ccc(F)cc3)CC2)n2ccccc12", "growth": "48.7% (inactive)"}
{"smiles": "COc1ccc(Nc2nc(N)nc3c(=O)[nH]ccc23)cc1", "growth": "79.7% (inactive)"}
